Results filed as inconclusive are left out. Unmarked numbers belong to inactive results. Active and inactive are the calls of the source. Calls follow the shape of the dose curve; as a rule, active = well fitted curve in either direction with a large enough effect (not every such curve was filed as active); inconclusive = small, poorly fitted or top-dose-only effect, or another doubt; inactive = flat fitted curve, though single readings scatter. Starred links: 1 amine or outer side, 2 acyl side, 3 side chain; linkers in the order of their positions; H or OH if unused. Positions of bridges follow the written chain, without caps; N, C: chain ends. Non-standard residues stand in square brackets, D forms with d. Residues, ends and D or L forms follow the SMILES beside them. *: point of attachment. X1 = NC1=N[C@@H](O)C[C@@H]([C@@H](N[*:1])C(=O)[*:2])N1; ΔAla(Z-3-ureido) = NC(=O)N/C=C(\N)C(=O)O; β3hOrn = NCCC[C@H](N)CC(=O)*; Dap = NC[C@H](N)C(=O)O
target: Mitogen-activated protein kinase 10 (Mus musculus) (UniProt Q61831); assay: JNK3 AlphaScreen Assay (AID 530); conditions: JNK3 lysate, c-Jun phosphorylation; series mostly up to 25.6 µM; activity change, negative = inhibition: at the top concentration;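 also: kinase came from lysate of stimulated human HepG2 cells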
Excerpt: NIH Chemical Genomics Center [NCGC]
NIH Molecular Libraries Screening Centers Network [MLSCN]
The c-jun N-terminal kinase (JNK) family are serine/threonine protein kinases that phosphorylate c-jun, a component of the transcription factor […] (AP-1). JNK kinases are members of the mitogen-activated protein kinase family including the extracellular regulated kinases and p38 kinases. Three JNK genes (JNK 1, 2, and 3) have been identified in humans so far. JNK1 and JNK2 have a broad distribution and JNK3 is primarily found in neuronal tissues and cardiac myocytes.
JNK3 has been under consideration as a target for the treatment of neurodegenerative disorders. […] JNK pathway is also involved in pathological process in a mouse model of Parkinson's disease (Xia et al., 2001).
Given these potential tissue distributions and links to neuroprotection, JNK3 inhibitors should provide useful investigational tools to study the role of this kinase in several diseases including, arthritis, stroke, myocardial infarction, ischemic injury and Parkinson's disease.
A homogeneous AlphaScreen is developed to measure the activity of JNK3. AlphaScreen is a two bead-based proximity-dependent chemical energy transfer luminescent assay platform. The phosphorylation of a biotinylated c-jun substrate by JNK3 can be detected with an antibody raised against phosphorylated c-jun. This process brings streptavidin donor beads and Protein-A acceptor beads to within a proximity range of <200 nm, and subsequently lead a chemical luminescent reaction upon exciting donor beads with 680 nm laser excitation light. Inhibition of JNK3 activity by small molecules and subsequent decrease in the antibody binding to biotinylated c-jun could attenuate or abolish this chemical luminescent reaction.
Yang DD, Kuan CY, Whitmarsh AJ, Rincon M, Zheng TS, Davis RJ, Rakic P and Flavell RA (1997) Absence of excitotoxicity-induced apoptosis in the hippocampus of mice lacking the Jnk3 gene. Nature 389:865-870. [PMID: 9349820]
Herdegen T, Claret FX, Kallunki T, Martin-Villalba A, Winter C, Hunter T, and Karin M (1998) Lasting N-terminal phosphorylation of c-Jun and activation of c-Jun N-terminal kinases after neuronal injury. J.Neurosci. 18:5124-5135. [PMID: 9651196]
Xia XG, Harding T, Weller M, Bieneman A, Uney JB and Schulz JB (2001) Gene transfer of the JNK interacting protein-1 protects dopaminergic neurons in the MPTP model of Parkinson's disease. Proc.Natl.Acad.Sci.U.S.A. 98:10433-10438.
NCGC Assay Protocol Summary:
GST-cJun (1-79) (Stratagene, La Jolla CA, #205145) was biotnylated by PerkinElmer (PerkinElmer-BioSignalInc. Montreal, Canada) and was detectable by the streptavidin Donor beads. Anti-(phospho)cJun (Ser73) antibody was from UpState (Charlottesvilles, VA, #06-659). JNK3-containing lysates were generated from HepG2 cells and pre-activated by interleukin1-beta and tumor necrosis factor alpha. All reagents were stored at -20 C before using. Phosphorylated biotinylated-GST-cJun was recognized by Anti-(phospho)cJun (Ser73) antibody and this process brings acceptor and donor beads together. Therefore JNK3 phosphorylation of cJun can be measured by Alpha reading by EnVision (PerkinElmer, Boston, MA).
The composition of kinase buffer was (in mM) 20 tris- HCl (pH 7.6) 10 MgCl2, 1 DTT, and 0.1 Na3VO4 and 0.01% Tween-20. Beads were diluted in detection buffer containing (in mM) 20 tris-HCl (pH 7.7), 20 NaCl and 80 EDTA and 0.3% BSA. The assay was performed at room temperature. All compounds were screened as titrations from 0.6 nM to 46 uM final concentration. The assay was performed in 1536-well format (white solid bottom and untreated) as follows:
Sequence,Parameter,Value,Description
1,Reagent,3 uL,Biotin-GST-cJun, Anti-(phospho)cJun and pre-activated JNK3-containing lysates
2,Compound,23 nL,Final concentration was 0.6nM to 46uM
3,Time,15 minutes,Room Temperature
4,Reagent,1 uL,ATP final concentration 10uM
6,Reagent,0.5 uL,2ng/well bead mixture
[…]
% is scaled to controls: 0 for no effect and ±100 for the full control effect.

SMILES | activity change, negative = inhibition | Potency
NCCC[C@H](N)CC(=O)N[C@H]1CNC(=O)[C@@H]([C@@H]2C[C@H](O)N=C(N)N2)NC(=O)/C(=C/NC(N)=O)NC(=O)[C@@H](CO)NC(=O)[C@@H](CO)NC1=O (β3hOrn-[Dap][dS][dS][ΔAla(Z-3-ureido)][X1]; lactam 1-C) | 10.9% | 
CNC[C@H](O)[C@H](O)[C@H](O)[C@H](O)CO | -2.5% | 
CCCC(=O)Nc1ncnc2c1ncn2[C@@H]1O[C@H]2COP(=O)(O)O[C@@H]2[C@@H]1OC(=O)CCC | -4.18% | 
COc1ccc(-c2cc(=O)c3c(O)cc(O)cc3o2)cc1 | -6.21% | 
CC(=O)[C@@H]1CC[C@@H]2[C@@H]3C[C@H](C)C4=CC(=O)CC[C@@]4(C)[C@H]3[C@H](O)C[C@]21C | -0.142% | 
Cc1ccsc1/C=C\C1=NCCCN1C | 5.17% | 
FC(F)(F)c1ccccc1-c1ccc2ncnc(NC3CCNCC3)c2c1 | 4.42% [at 57.1 µM] | 
COc1c(O[C@H]2O[C@@H](CO)[C@@H](O)[C@@H](O)[C@@H]2O)cc2c(c1OC)-c1ccc(SC)c(=O)cc1[C@H](NC(C)=O)CC2 | -0.727% | 
CC(=O)N[C@H]1[C@@H](O[C@@H](C)C(=O)O)[C@H](O)[C@H](CO)O[C@@H]1O | 8.92% | 
Nc1ncnc2c1ncn2[C@@H]1O[C@H](COP(=O)(O)O)[C@@H](O)[C@@H]1O | -25.1% | 
C[C@@H]1C[C@H](OC(=O)c2ccccc2O)CC(C)(C)C1 | 5.67% | 
COc1cc2nc(N3CCN(C(=O)[C@@H]4COc5ccccc5O4)CC3)nc(N)c2cc1OC | -3.49% | 
Cc1n[nH]c(=O)[nH]c1=O | -4.64% | 
CO[C@]1(NC(=O)[C@H](C(=O)O)c2ccc(O)cc2)C(=O)N2C(C(=O)O)=C(CSc3nnnn3C)CO[C@H]21 | -3.38% | 
O=C(O)[C@@H]1CCCN1 | 1.06% [at 11.4 µM] | 
CC1(C)S[C@@H]2[C@H](NC(=O)[C@@H](N)c3ccc(O)cc3)C(=O)N2[C@H]1C(=O)O | 1.34% | 
O[C@@](CCN1CCCC1)(c1ccccc1)C1CCCCC1 | 2.45% | 
C=C(C)[C@H]1CC[C@]2(C(=O)O)CC[C@]3(C)[C@@H](CC[C@H]4[C@@]5(C)CC[C@@H](O)C(C)(C)[C@@H]5CC[C@@]43C)[C@H]12 | -5.4% | 
C=C1CC[C@H](O)C/C1=C/C=C1\CCC[C@]2(C)[C@H]1CC[C@H]2[C@@H](C)/C=C\[C@@H](C)C(C)C | -3.11% | 
NC[C@@H]1O[C@H](O[C@@H]2[C@H](O[C@@H]3O[C@H](CO)[C@@H](O)[C@@H]3O)[C@@H](O)[C@@H](N)C[C@H]2N)[C@@H](N)[C@H](O)[C@@H]1O | 2.41% | 

SMILES | activity change, negative = inhibition | Potency
Cc1ccc2c(c1)c1c3n2CCN[C@H]3CCC1 |  | inactive
CCC(=O)O[C@@H]1[C@H](C)O[C@H](O[C@H]2[C@@H](N(C)C)[C@H](O)[C@@H](O[C@@H]3[C@@H](CC=O)C[C@@H](C)[C@@H](O)/C=C\C=C/C[C@@H](C)OC(=O)C[C@@H](OC(=O)CC)[C@H]3OC)O[C@H]2C)C[C@]1(C)O | -3.9% | 
CC[C@H](C(=O)[C@H](C)[C@H](O)[C@H](C)CCc1ccc(C)c(O)c1C(=O)O)[C@H]1O[C@](CC)([C@@H]2CC[C@@](O)(CC)[C@H](C)O2)C[C@H]1C | -4.4% | 
O=C(c1cc(C(F)(F)F)cc(C(F)(F)F)c1)N1CCC[C@@]2(CCN(c3ccccn3)C2)C1 | -5.11% [at 57.1 µM] | 
CN1[C@H](CC(=O)c2ccccc2)CCC[C@H]1C[C@@H](O)c1ccccc1 | 6.74% [at 57.1 µM] | 
C1CCN2C[C@@H]3C[C@@H](CN4CCCC[C@H]34)[C@H]2C1 |  | inactive
CCC[C@H]1C[C@H](C(=O)N[C@H]([C@@H]2O[C@H](SC)[C@@H](O)[C@H](O)[C@@H]2O)[C@H](C)O)N(C)C1 | 6.09% | 
c1ccc2c(c1)CCC[C@@H]2C1=NCCN1 | 2.11% | 
C#C[C@@]1(O)CC[C@@H]2[C@@H]3CCC4=CC(=O)CC[C@@H]4[C@H]3CC[C@]21CC | 2.85% | 
CC(C)NC[C@H]1CCc2cc(CO)c([N+](=O)[O-])cc2N1 | -0.933% | 
COc1cc2c(cc1OC)-c1cc3ccc(OC)c(OC)c3c[n+]1CC2 | -14.2% | 
CC(=O)OCC(=O)[C@@]12OC(C)(C)O[C@@H]1C[C@H]1[C@H]3C[C@H](F)C4=CC(=O)C=C[C@@]4(C)[C@]3(F)[C@H](O)C[C@@]12C | 2.58% | 
C=CCO[C@@H](Cn1ccnc1)c1ccc(Cl)cc1Cl | -6.41% | 
CN(C)/N=N\c1nc[nH]c1C(N)=O | -9.12% | 
CC[N+](CC)(CC)CC[C@](O)(c1ccccc1)C1CCCCC1 | -3.6% | 
C[C@@H]1[C@H](C)CC[C@@]2(C(=O)O)CC[C@]3(C)C(=CC[C@H]4[C@@]5(C)CC[C@@H](O)C(C)(C)[C@@H]5CC[C@@]43C)[C@@H]12 | 21% | 
CC(=O)OCC(=O)[C@@]1(O)CC[C@@H]2[C@H]3CCC4=CC(=O)CC[C@]4(C)[C@]3(F)[C@@H](O)C[C@@]21C | -2.52% | 
Cn1nnnc1SCC1=C(C(=O)O)N2C(=O)[C@@H](NC(=O)[C@@H](O)c3ccccc3)[C@@H]2SC1 | -3.87% | 
C[N+]1(C)CC[C@@H](OC(=O)[C@@](O)(c2ccccc2)C2CCCC2)C1 | -1.63% | 
CO[C@H]1[C@H](O[C@H]2O[C@@H](C)[C@@H](O[C@@H]3C[C@](C)(O)[C@H](OC(=O)CC(C)C)[C@H](C)O3)[C@@H](N(C)C)[C@@H]2O)[C@@H](CC=O)C[C@@H](C)[C@@H](O)/C=C\C=C/C[C@@H](C)OC(=O)C[C@H]1OC(C)=O | 4.47% | 

— PubChem BioAssay (NCATS)
